± gives the standard deviation.

Drawing on the supplement of paper PMC3484114, this text covers cell growth for 40 compounds.

The experiment deals with OVCAR-3-derived ovarian cancer stem-like cells (spheroids). In words: cell growth relative to untreated control; higher = more growth (less inhibition). The settings on record: 2.29 µM; 96 h. The procedure, abridged:
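Stem-like cells derived from OVCAR-3 spheroids were dissociated with trypsin and seeded at 50,000 cells/mL in stem cell medium in ultra-low attachment 96-well plates, then preincubated for 24 h. Each compound was added at 2.29 uM to 4 replicate wells and left for 96 h at 37°C, 5% CO2. Viability came from TOX8 resazurin fluorescence (ex 560/em 590 nm) read after 4 h. Percent growth was expressed relative to untreated wells, after blank subtraction and removal of outliers by the Grubbs test.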
In turn, `O=C(Nc1ccc(Sc2ccc(N=Nc3c(O)c(S(=O)(=O)O)cc4cc(S(=O)(=O)O)ccc34)cc2)cc1)c1ccc(N=Nc2c(O)ccc3c(S(=O)(=O)O)cc(S(=O)(=O)O)cc23)cc1` came in with a cell growth of 95.9 ± 9.6%.

In the case of `Cc1cc(Cl)ccc1N1C(=O)C(=O)C(c2nc3ccccc3o2)C(=O)C1=O`, the cell growth stood at 134 ± 53%.

As for `Nc1nncs1`, the cell growth turned out to be 98.4 ± 22%.

`CCC1CN2CCc3cc(OC)c(OC)cc3C2CC1CC1c2cc(OC)c(OC)cc2CCN1C(=O)C(Cc1c[nH]c2ccccc12)NC(=O)OC(C)(C)C` (stereo not given) gave a cell growth of 94 ± 23%.

As to `Oc1cc(-n2cccn2)c(O)cc1-n1cccn1`, the cell growth was 103 ± 13%.

As for `CCCCCCCCCCCCCCCCOCC(O)CO` (stereo not given), the cell growth worked out at 126 ± 28%.

`Oc1[nH]c2ccccc2c1N=Nc1nc(-c2ccc(Br)cc2)cs1` came in with a cell growth of 81.5 ± 29%.

For `CN(C)c1ccc(/C=C/C(=O)c2ccccc2)cc1Br`, the cell growth was determined as 114 ± 9.2%.

With `CC1=CC(C)(C)N=C2SC(c3ccc(N)cc3)=NN12`, the cell growth amounted to 112 ± 28%.

With `O=c1cccccc1O`, the cell growth was found to be 92.1 ± 38%.

On to `C=C1C(=O)OC2/C=C(/CO)[C@@H](OC(C)=O)C[C@H](O)/C(C)=C\[C@@H](OC(=O)[C@@H](C)CC)[C@@H]12` (stereo not given in full), for which the cell growth was found to be 100 ± 50%.

`Nc1nc(Cl)nc2c1ncn2[C@H]1C[C@H](O)[C@@H](CO)O1`: the cell growth is 82.7 ± 17%.

For the compound `OCC1OC(n2cnc3c(SCc4ccccc4)ncnc32)C(O)C1O` (stereo not given), the cell growth stood at 118 ± 33%.

As for `C=CCOC1OC(CO[Si](C)(C)C(C)(C)C)C(OCc2ccccc2)C(OCc2ccccc2)C1OCc1ccccc1` (stereo not given), the cell growth is 116 ± 18%.

`Cc1ccc([S+](c2ccccc2)c2cc(C)ccc2C)cc1.O=C(OC(C(=O)[O-])C(OC(=O)c1ccccc1)C(=O)O)c1ccccc1` (stereo not given): the cell growth was 43.6 ± 5.1%.

In the case of `COC(=O)[C@@H]1[C@H](O)[C@H](C)[C@H](O)[C@H](C)/C=C\C=C(/C)C(=O)Nc2c(C)c(OC(C)=O)c3c(c2O)C(=O)C(C)=C2OCOC(=C23)/C(C)=C/[C@@](C)(O)[C@H](O)[C@@H](C)[C@H]1OC(C)=O`, the cell growth is 110 ± 22%.

As to `CN(NC1=NCCO1)c1ccc2ccccc2c1`, the cell growth was found to be 117 ± 18%.

`CC(C)[Si]1(C(C)C)OCC2OC(n3cnc4c(N)ncnc43)C(N)C2O[Si](C(C)C)(C(C)C)O1` (stereo not given) showed a cell growth of 85.1 ± 22%.

`O=[N+]([O-])c1ccc2oc(=Nc3ccccc3)c(Nc3ccccc3)nc2c1`: the cell growth was 101 ± 11%.

`Cc1c(C(=O)C/C(=N/NC(=O)CC#N)C(N)=O)[n+](=O)c2ccccc2n1[O-]`: the cell growth is 51.9 ± 10%.

The compound `CSC1SC[C@H]2C(=O)N(C)[C@@H](C(C)C)C(=O)OC[C@@H](NC(=O)c3cnc4ccccc4n3)C(=O)N[C@@H](C)C(=O)N(C)[C@@H]1C(=O)N(C)[C@@H](C(C)C)C(=O)OC[C@@H](NC(=O)c1cnc3ccccc3n1)C(=O)N[C@@H](C)C(=O)N2C` (stereo not given in full) came in with a cell growth of 19.7 ± 3.8%.

In turn, `COCCOC1=C(Cl)C(=O)c2c(O)ccc(O)c2C1=O` had a cell growth of 114 ± 18%.

`O=C1c2ccccc2C(=O)c2c(O)c(NCCNCCO)cc(O)c21` registered a cell growth of 82.8 ± 24%.

The compound `Cc1nn(-c2ccccc2)c2c1CC(=O)Nc1ccccc1-2` showed a cell growth of 114 ± 32%.

Take `COC(=O)NC1C(C)OC(OC2C/C=C(/C)C3C=CC4C(OC5CC(OC6CC(O)C(OC7CC(O)C(OC)C(C)O7)C(C)O6)C(O)C(C)O5)C(C)CC(C)C4C3(C)/C(O)=C3\C(=O)OC4(CC(C)C(CO)=CC4/C=C\2C)C3=O)CC1(C)[N+](=O)[O-]` (stereo not given): the cell growth is 105 ± 34%.

On to `COc1cc(O)c2c(c1)C(=O)c1cc3c(c(O)c1C2=O)C(OC1OC(C)C(O)C(O)C1OC)C(OC)C(C)(O)C3=O` (stereo not given), for which the cell growth was 17.1 ± 7.5%.

Consider `Nc1ncnc2c1ncn2C1OC(CO)C(O)C1O` (stereo not given), for which the cell growth came out at 111 ± 13%.

`CO[C@@H]1C[C@](C)(O)Cc2cc3c(c(O)c21)C(=O)c1c(O)cc2c(c1C3=O)O[C@@H]1O[C@@]2(C)[C@H](O)[C@@H](N(C)C)[C@@H]1O` returned a cell growth of 37.7 ± 42%.

`O=c1ncccn1C1OC(CO)C(O)C1F` (stereo not given) displayed a cell growth of 113 ± 22%.

On to `O=C1c2ccccc2C(=O)c2c(O)c(O)cc(O)c21`, for which the cell growth came out at 25.5 ± 6.6%.

Consider `CCN(CC)CCCNc1ncc(C)c2[nH]c3ccncc3c12`, for which the cell growth stood at 82.7 ± 8.6%.

The compound `Nc1ccccc1N` showed a cell growth of 88.4 ± 25%.

`COC(=O)c1ccccc1NC(=O)C(=O)CC(=O)c1ccccc1NC1=CC(=O)C(=O)c2ccccc21` came in with a cell growth of 65.5 ± 12%.

On to `Cc1cc(O)c2c(c1)C(=O)c1cc(O)cc(O)c1C2=O`, for which the cell growth came out at 107 ± 17%.

Compound `O=C1C2=Nc3ccccc3C(O)N2c2ccccc21` (stereo not given) registered a cell growth of 91 ± 12%.

Turning to `NC1=C(Br)C(=O)c2ncccc2C1=O`, the cell growth was determined as 15.3 ± 3.8%.

For `CCCN(CCC)C(=S)Sc1nc(C)nc(N2CCN(c3nc(C)nc(SC(=S)N(CCC)CCC)c3[N+](=O)[O-])CC2)c1[N+](=O)[O-]`, the cell growth turned out to be 107 ± 22%.

Take `COc1cc(NC(C)CCCN)c2ncccc2c1` (stereo not given): the cell growth was 56.5 ± 7%.

In the case of `[Cl][Pt+2][Cl].[NH-]C1CCCCC1[NH-]` (stereo not given), the cell growth turned out to be 98.5 ± 28%.

In turn, `NCCSSCc1ccccc1CSSCCN` had a cell growth of 109 ± 25%.
